Laboratory results: PubChem BioAssay
A number with no mark means an inactive call. How the calls were made is not given here.

molecular target: Pantothenate synthetase (Mycobacterium tuberculosis (strain ATCC 25618 / H37Rv)) (UniProt P9WIL5); test: Recombinant Mtb pantothenate synthetase (PanC) inhibitors, coupled enzyme, confirmatory (AID 375); conditions: coupled enzyme assay; at 10 µM, active compounds read high;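 further: 0% = full reaction with vehicle and 100% = no enzyme background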
Sequence (P9WIL5 whole entry, looked up): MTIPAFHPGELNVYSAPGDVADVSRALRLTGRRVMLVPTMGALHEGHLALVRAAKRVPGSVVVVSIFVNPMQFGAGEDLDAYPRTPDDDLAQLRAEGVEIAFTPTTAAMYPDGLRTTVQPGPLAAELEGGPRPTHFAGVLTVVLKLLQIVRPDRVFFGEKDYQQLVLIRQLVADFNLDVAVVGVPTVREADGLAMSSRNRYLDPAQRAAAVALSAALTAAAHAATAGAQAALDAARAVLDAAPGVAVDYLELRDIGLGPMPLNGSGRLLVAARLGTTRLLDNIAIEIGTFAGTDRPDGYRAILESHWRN

Compound	inhibition [%]
CC(C)C(=O)N1CCN(c2nc(-c3ccccc3)c3c(c2C#N)CCCC3)CC1	0
CCCCCCCCCCCCCCCC(O)C(N)CO (stereo not given)	0
COC(=O)c1c(C)oc2ccc(NS(=O)(=O)c3cccs3)cc12	0
CCCn1c(SCC(=O)NC(=O)NCc2ccco2)n[nH]c1=O	0
CCOC(=O)c1cnc(-n2nc(C)cc2C)nc1Nc1ccc(N(C)C)cc1	8
O=C(c1ccccc1Br)N1CCN(c2ccccc2)CC1	8
O=C(CSCc1ccccn1)Nc1ccccc1	0
CCOC(=O)CN1CC23C=CC(O2)C(C(=O)NC2CCCC2)C3C1=O (stereo not given)	3
O=C(COC(=O)c1ccco1)NCc1cccs1	0
NC(=O)c1c(NC(=O)CN2CCCC2)sc2c1CCCC2	4
Cc1cc(N2CCN(C)CC2)nc(N2CCOCC2)n1	0
Cc1cc(=O)oc2cc(OCC(=O)OCc3nnc(-c4ccccc4)o3)ccc12	1
COc1ccccc1OC(=O)c1ccc(SC)cc1OC	2
CCOC(=O)N1CCN(C(=O)c2ccc(CS(=O)(=O)c3ccc(OC)cc3)o2)CC1	1
CCC(C(=O)Nc1ncccn1)(C(F)(F)F)C(F)(F)F	0
CN(Cc1cccs1)C(=O)CCc1ccc(S(=O)(=O)N2CCOCC2)cc1	1
NC(=O)C1(N2CCCCC2)CCN(Cc2ccccc2Cl)CC1	0
Cc1cccnc1-n1c(CCN2C(=O)c3ccccc3C2=O)nc2ccccc2c1=O	9
O=C(CSc1nnc2scc(-c3ccccc3)n12)Nc1nsc(-c2ccccc2)n1	1
CC(OC(=O)c1ccco1)C(=O)NCc1cccs1 (stereo not given)	0

Compound	inhibition [%]
CCCOc1ccc(-c2nnn(CC(=O)Nc3cccc(C(=O)OC)c3)n2)cc1	7
CC1(C)CC(=O)CC(=Nc2ccc(C(=O)O)cc2)C1	8
Cc1cccc(N2CCN(S(=O)(=O)c3ccc4c(c3)CCC(=O)N4)CC2C)c1 (stereo not given)	6
CCOC(=O)C1CCN(c2c(N3CCCC(C(=O)OCC)C3)c(=O)c2=O)CC1 (stereo not given)	6
CCOC(=O)CSc1nnc(Cn2c(=O)sc3ccccc32)n1C	0
CC1(C)NC(=O)N(CN2C(=O)NC(C)(C)C2=O)C1=O	0
c1nc(NCC2(N3CCOCC3)CCCCC2)c2ccsc2n1	0
CCOC(=O)CNC(=O)Nc1nnc(-c2ccc(OCC)cc2)o1	5
Cc1nc(SCC(=O)Nc2ccccc2C(F)(F)F)c2c(=O)n(C)c(=O)n(C)c2n1	4
O=C(Nc1cccc(O)c1)c1ccccc1	0
CCOc1ccc(C2C(C(=O)OC)=CN(CCOC)C=C2C(=O)OC)cc1	4
N#CCCN(C(=O)Nc1ccc(Cl)cc1)c1ccccc1	1
O=C(NCC1CCCO1)C1CCCN(Cc2cnn(-c3ccccc3)c2-n2cccc2)C1 (stereo not given)	0
O=C(Nc1ccccc1C(=O)N1CCCCCC1)c1cccc(S(=O)(=O)N2CCOCC2)c1	5
CCCN(CC1CC1)C(=O)Nc1ccccc1C	1
O=C(NC1(C(=O)NC2CCCCC2)CCCCC1)c1ccc2c(c1)OCO2	3
COC(=O)c1cccc(NC(=O)Cc2coc3cc(OC)ccc23)c1	0
C=Cn1c(C(=O)O)cc(CC)c1-c1ccccc1	9
O=C1c2cccnc2C(=O)N1c1cccc(-c2nc3ccccc3o2)c1	3
CC(NC(=O)OCc1ccccc1)C(=O)N1CC(O)CC1C(=O)O (stereo not given)	0
